Values joined by “and” are separate entries in the source; they are usually repeats but may differ in a detail not shown here. Equal values may be shown once. Inconclusive results are not listed. Some structures have more than one record in an assay (separate samples or runs), and their calls can disagree. Active and inactive are the calls of the source. Unless noted, calls follow the shape of the dose curve; as a rule, active = well fitted curve in the direction sought with a large enough effect in the repeat runs; inconclusive = weak or mixed curves; inactive = no such curve, though single readings can be large; an effect the other way counts as inactive or inconclusive.
Tests used:
[1] = qHTS assay to identify aromatase inhibitors - cell viability counter screen (AID 743084);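 also: cells stimulated with testosterone during compound exposure; nearly all actives have a fitted effect of over 55% in size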
[2] = biological target: Aryl hydrocarbon receptor (Homo sapiens) (UniProt P35869); assay: qHTS assay to identify small molecule that activate the aryl hydrocarbon receptor (AhR) signaling pathway (AID 743085); also: nearly all actives have a fitted effect of over 15% in size; also: potency is read from the fitted curve at half-maximal effect;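 as to activation: HG2L7.5c1 human HepG2 liver cells with stably integrated DRE-driven firefly reporter; series mostly up to about 70 µM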
Summary of the method: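 Steps: seed HepG2-AhR-luc cells; allow 5 h at 37C; pin-transfer test compound or vehicle; incubate 24 h at 37C; add viability dye (30 min, 37C) and read fluorescence; add luciferase substrate (30 min, RT) and read luminescence.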

[3] = biological target: Peroxisome proliferator-activated receptor gamma (Homo sapiens) (UniProt P37231); assay: qHTS assay to identify small molecule agonists of the peroxisome proliferator-activated receptor gamma (PPARg) signaling pathway (AID 743094; active = well fitted activation curve with a large enough effect in the signal ratio in the repeat runs, not every such curve was filed as active; the % refers to the signal ratio)
Summary of the method: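 Beta-lactamase FRET fluorescence was the read-out after a 1 h room-temperature substrate step, following 17 h compound treatment at 37C of HEK293H cells expressing a UAS-driven bla reporter responsive to PPARg.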

[4] = biological target: Peroxisome proliferator-activated receptor gamma (Homo sapiens) (UniProt P37231); assay: qHTS assay to identify small molecule antagonists of the peroxisome proliferator-activated receptor gamma (PPARg) signaling pathway (AID 743191; calls by dose curve; also: series mostly up to about 63 µM; nearly all actives have a fitted effect of over 30% in size)
Summary of the method: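 Beta-lactamase reporter under UAS control in HEK293H PPARg-bla cells; compound treatment 17 h at 37C. Read-out: fluorescence intensity after 1 h room-temperature incubation with LiveBLAzer B/G FRET substrate.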

[5] = qHTS assay to identify small molecule antagonists of the peroxisome proliferator-activated receptor gamma (PPARg) signaling pathway - cell viability counter screen (AID 743194); also: nearly all actives have a fitted effect of over 55% in size
Summary of the method: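 Viability was measured as CellTiter-Glo luminescence in GeneBLAzer PPARg UAS-bla HEK293H cells. These cells had been exposed 17 h at 37 C to compounds together with rosiglitazone at 50 nM final, with the beta-lactamase readout taken in the same wells.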

[6] = qHTS assay for small molecule agonists of the antioxidant response element (ARE) signaling pathway - cell viability counter screen (AID 743203; calls by dose curve; also: nearly all actives have a fitted effect of over 55% in size)
Summary of the method: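 HepG2 cells carrying ARE-driven beta-lactamase; 2,000 cells/well; 5 hrs plating; compound pinned from DMSO; 16 hrs 37C/5% CO2; CellTiter-Glo added; 30 min RT; luminescence.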

[7] = qHTS assay for small molecule activators of the heat shock response signaling pathway - cell viability counter screen (AID 743209); also: nearly all actives have a fitted effect of over 50% in size
Summary of the method: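 Luminescence from CellTiter-Glo, added after the beta-lactamase FRET read, gave the viability signal. Cells were HSE-bla HeLa treated with DMSO-dissolved compounds for 5 h at 37 C following overnight plating.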

[8] = qHTS assay for small molecule activators of the heat shock response signaling pathway (AID 743210; active = well fitted activation curve with a large enough effect in the signal ratio in the repeat runs, with a control signal flat, not every such curve was filed as active; the % refers to the signal ratio;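 also: HeLa cells with beta-lactamase reporter driven by heat shock elements; series mostly up to about 63 µM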)
Summary of the method: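 HeLa HSE-bla cells, overnight plating; cpd in DMSO 5 h, 37 C; LiveBLAzer B/G FRET substrate 2.5 h RT; fluorescence intensity read.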

[9] = qHTS assay to identify small molecule agonists of the peroxisome proliferator-activated receptor delta (PPARd) signaling pathway - cell viability counter screen (AID 743211); also: nearly all actives have a fitted effect of over 55% in size; also: potency is read from the fitted curve at half-maximal effect
Summary of the method: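 Viability of GeneBLAzer PPARd UAS-bla HEK293H cells was assessed after 17 h compound incubation at 37C, using CellTiter-Glo reagent added after the reporter read and luminescence recorded 30 min later.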

[10] = biological target: Peroxisome proliferator-activated receptor delta (Homo sapiens) (UniProt Q03181); assay: qHTS assay to identify small molecule agonists of the peroxisome proliferator-activated receptor delta (PPARd) signaling pathway (AID 743212; calls by dose curve)
Summary of the method: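 HEK293H PPARd-bla cells; 5 h preincubation 37 C/5% CO2; compound (DMSO) 37 C; LiveBLAzer B/G FRET substrate 2 h RT; fluorescence intensity.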

[11] = qHTS assay to identify small molecule antagonists of the peroxisome proliferator-activated receptor delta (PPARd) signaling pathway - cell viability counter screen (AID 743213); also: nearly all actives have a fitted effect of over 50% in size
Summary of the method: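 Luminescence from CellTiter-Glo, added after the bla read and incubated 30 min at room temperature, gives viability of HEK293H PPARd-bla cells exposed to compounds for 17 h at 37 C with 300 nM L165041.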

[12] = biological target: Peroxisome proliferator-activated receptor delta (Homo sapiens) (UniProt Q03181); assay: qHTS assay to identify small molecule antagonists of the peroxisome proliferator-activated receptor delta (PPARd) signaling pathway (AID 743215; active = well fitted inhibition curve with a large enough effect in the signal ratio in the repeat runs, not every such curve was filed as active; the % refers to the signal ratio;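 also: cells stimulated with agonist L165041 at 300 nM final during compound exposure; series mostly up to about 62 µM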)
Summary of the method: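 Read-out is beta-lactamase FRET fluorescence, measured 2 h after substrate addition at room temperature. Beforehand, UAS-bla HEK293H cells carrying the PPARd reporter were exposed to compounds with L165041 at 300 nM final for 17 h at 37 C.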

[13] = qHTS assay to identify small molecule agonists of the farnesoid-X-receptor (FXR) signaling pathway - cell viability counter screen (AID 743218); also: nearly all actives have a fitted effect of over 45% in size
Summary of the method: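 HEK 293T FXR-bla cells; 5 h pre-incubation, 16 h compound exposure at 37 C; LiveBLAzer substrate 2 h RT, then CellTiter-Glo 30 min RT, luminescence.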

[14] = qHTS assay to identify small molecule antagonists of the farnesoid-X-receptor (FXR) signaling pathway - cell viability counter screen (AID 743221; active = well fitted cell-killing curve with a large enough effect in the repeat runs, not every such curve was filed as active; also: nearly all actives have a fitted effect of over 50% in size)
Summary of the method: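 Quantitative HTS of the Tox21 10K library run in parallel with the beta-lactamase reporter read. HEK 293T cells carrying a UAS-driven bla reporter got compound and 50 uM CDCA (final) for 16 h; ATP-based luminescence followed.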

[15] = biological target: Vitamin D3 receptor (Homo sapiens) (UniProt P11473); assay: qHTS assay to identify small molecule agonists of the vitamin D receptor (VDR) signaling pathway (AID 743222; calls by dose curve)
Summary of the method: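 VDR-bla cells, 2,000/well; 4 h preincubation 37C; cpd (DMSO) 16 h; LiveBLAzer B/G substrate 2 h RT; fluorescence intensity read.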

[16] = biological target: Vitamin D3 receptor (Homo sapiens) (UniProt P11473); assay: qHTS assay to identify small molecule antagonists of the vitamin D receptor (VDR) signaling pathway (AID 743223; active = well fitted inhibition curve with a large enough effect in the signal ratio in the repeat runs, not every such curve was filed as active; the % refers to the signal ratio)
Summary of the method: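 Fluorescence from LiveBLAzer B/G FRET substrate, read after 2 h at room temperature, reflects beta-lactamase reporter activity in VDR-bla cells treated 16 h at 37C with compounds and agonist 1alpha,25-dihydroxyvitamin D3 (3 nM final).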

[17] = qHTS assay to identify small molecule that activate the aryl hydrocarbon receptor (AhR) signaling pathway - cell viability counter screen (AID 743086);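 also: HepG2 liver cells carrying the AhR DRE luciferase reporter; series mostly up to about 70 µM; nearly all actives have a fitted effect of over 45% in size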
Summary of the method: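 Cytotoxicity counter screen: CellTiter-Fluor signal (30 min, 37 C) in 4000 HepG2 cells/well carrying the DRE-luciferase reporter, following 24 h compound exposure at 37 C.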

[18] = qHTS assay for small molecule agonists of the antioxidant response element (ARE) signaling pathway (AID 743202; active = well fitted activation curve with a large enough effect in the signal ratio in the repeat runs, not every such curve was filed as active; the % refers to the signal ratio)
Summary of the method: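 Quantitative high-throughput format in HepG2 cells bearing an integrated ARE-beta-lactamase reporter. Compound exposure lasted 16 h at 37 C, and fluorescence was read 2 h after adding LiveBLAzer B/G substrate at room temperature.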

[19] = biological target: Bile acid receptor (Homo sapiens) (UniProt Q96RI1); assay: qHTS assay to identify small molecule antagonists of the farnesoid-X-receptor (FXR) signaling pathway (AID 743217; active = well fitted inhibition curve with a large enough effect in the signal ratio in the repeat runs, not every such curve was filed as active; the % refers to the signal ratio)
Summary of the method: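 HEK 293T FXR-UAS-bla, 5000 cells/well; compound + CDCA 50 uM final; 16 h, 37 °C; B/G FRET substrate 2 h RT; fluorescence.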

[20] = biological target: Bile acid receptor (Homo sapiens) (UniProt Q96RI1); assay: qHTS assay to identify small molecule agonists of the farnesoid-X-receptor (FXR) signaling pathway (AID 743220; active = well fitted activation curve with a large enough effect in the signal ratio in the repeat runs, not every such curve was filed as active; the % refers to the signal ratio)
Summary of the method: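 Beta-lactamase reporter under UAS control in GeneBLAzer FXR HEK 293T cells (5000/well) measured with LiveBLAzer FRET substrate after 2 h at room temperature. Compound exposure lasted 16 h at 37C.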

Measured: Potency

Sequence of Peroxisome proliferator-activated receptor gamma (Homo sapiens) (P37231 whole entry, looked up): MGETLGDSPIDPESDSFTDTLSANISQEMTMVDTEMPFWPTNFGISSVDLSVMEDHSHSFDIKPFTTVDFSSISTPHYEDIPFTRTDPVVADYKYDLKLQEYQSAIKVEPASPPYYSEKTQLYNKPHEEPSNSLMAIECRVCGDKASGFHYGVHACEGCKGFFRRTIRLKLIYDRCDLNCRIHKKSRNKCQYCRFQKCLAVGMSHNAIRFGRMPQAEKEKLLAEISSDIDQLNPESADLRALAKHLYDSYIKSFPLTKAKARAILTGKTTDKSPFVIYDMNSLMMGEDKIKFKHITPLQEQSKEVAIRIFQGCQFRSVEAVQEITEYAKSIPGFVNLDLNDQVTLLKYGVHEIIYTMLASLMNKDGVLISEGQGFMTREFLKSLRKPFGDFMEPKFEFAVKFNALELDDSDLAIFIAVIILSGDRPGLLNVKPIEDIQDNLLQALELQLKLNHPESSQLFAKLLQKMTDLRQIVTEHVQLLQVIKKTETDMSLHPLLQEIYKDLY
Sequence of Aryl hydrocarbon receptor (Homo sapiens) (P35869 whole entry, looked up): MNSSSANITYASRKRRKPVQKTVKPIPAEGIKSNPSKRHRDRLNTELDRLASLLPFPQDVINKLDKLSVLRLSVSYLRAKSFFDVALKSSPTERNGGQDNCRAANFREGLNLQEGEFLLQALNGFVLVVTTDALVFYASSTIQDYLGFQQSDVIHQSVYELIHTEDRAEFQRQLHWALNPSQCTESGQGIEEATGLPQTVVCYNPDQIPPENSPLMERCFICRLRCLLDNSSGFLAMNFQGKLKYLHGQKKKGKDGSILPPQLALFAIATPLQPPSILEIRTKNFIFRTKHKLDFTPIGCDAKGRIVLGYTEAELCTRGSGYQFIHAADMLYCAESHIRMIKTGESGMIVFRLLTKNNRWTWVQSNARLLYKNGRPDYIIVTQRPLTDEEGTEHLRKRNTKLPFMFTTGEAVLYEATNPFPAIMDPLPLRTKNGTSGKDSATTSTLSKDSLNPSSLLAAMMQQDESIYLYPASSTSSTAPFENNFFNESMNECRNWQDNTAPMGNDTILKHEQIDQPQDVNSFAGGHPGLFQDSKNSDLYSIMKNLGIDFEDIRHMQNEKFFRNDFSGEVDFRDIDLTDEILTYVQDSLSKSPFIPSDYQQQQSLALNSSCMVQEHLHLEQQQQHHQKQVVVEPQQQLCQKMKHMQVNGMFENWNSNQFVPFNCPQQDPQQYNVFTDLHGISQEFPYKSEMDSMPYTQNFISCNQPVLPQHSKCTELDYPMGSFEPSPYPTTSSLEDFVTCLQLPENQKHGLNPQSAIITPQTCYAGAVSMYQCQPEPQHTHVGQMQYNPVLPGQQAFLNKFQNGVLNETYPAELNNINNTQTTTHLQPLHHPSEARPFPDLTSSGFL
Sequence of Vitamin D3 receptor (Homo sapiens) (P11473 whole entry, looked up): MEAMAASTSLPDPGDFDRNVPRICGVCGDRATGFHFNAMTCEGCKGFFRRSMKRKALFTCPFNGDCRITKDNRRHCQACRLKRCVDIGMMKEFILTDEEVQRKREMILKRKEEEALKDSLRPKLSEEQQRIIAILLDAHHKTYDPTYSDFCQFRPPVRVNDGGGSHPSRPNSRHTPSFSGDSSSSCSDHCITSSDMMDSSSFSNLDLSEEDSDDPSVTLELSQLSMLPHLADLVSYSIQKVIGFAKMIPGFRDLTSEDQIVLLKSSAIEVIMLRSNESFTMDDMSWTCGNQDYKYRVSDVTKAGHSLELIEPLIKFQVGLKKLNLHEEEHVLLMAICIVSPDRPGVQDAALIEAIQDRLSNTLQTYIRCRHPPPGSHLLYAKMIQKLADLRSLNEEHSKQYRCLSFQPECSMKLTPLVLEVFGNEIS
Sequence of Peroxisome proliferator-activated receptor delta (Homo sapiens) (Q03181 whole entry, looked up): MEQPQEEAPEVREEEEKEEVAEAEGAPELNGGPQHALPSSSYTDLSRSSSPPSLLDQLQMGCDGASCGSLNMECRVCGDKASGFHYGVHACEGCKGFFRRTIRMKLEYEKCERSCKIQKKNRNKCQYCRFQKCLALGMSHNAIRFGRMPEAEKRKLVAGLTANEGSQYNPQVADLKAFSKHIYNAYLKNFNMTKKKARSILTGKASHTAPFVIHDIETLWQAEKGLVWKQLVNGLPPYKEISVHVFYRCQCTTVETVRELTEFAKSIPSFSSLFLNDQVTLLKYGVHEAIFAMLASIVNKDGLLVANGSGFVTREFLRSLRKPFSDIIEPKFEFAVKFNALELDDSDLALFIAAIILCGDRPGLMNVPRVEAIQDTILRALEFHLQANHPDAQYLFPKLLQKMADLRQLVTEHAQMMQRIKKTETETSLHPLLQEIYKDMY
Sequence of Bile acid receptor (Homo sapiens) (Q96RI1 whole entry, looked up): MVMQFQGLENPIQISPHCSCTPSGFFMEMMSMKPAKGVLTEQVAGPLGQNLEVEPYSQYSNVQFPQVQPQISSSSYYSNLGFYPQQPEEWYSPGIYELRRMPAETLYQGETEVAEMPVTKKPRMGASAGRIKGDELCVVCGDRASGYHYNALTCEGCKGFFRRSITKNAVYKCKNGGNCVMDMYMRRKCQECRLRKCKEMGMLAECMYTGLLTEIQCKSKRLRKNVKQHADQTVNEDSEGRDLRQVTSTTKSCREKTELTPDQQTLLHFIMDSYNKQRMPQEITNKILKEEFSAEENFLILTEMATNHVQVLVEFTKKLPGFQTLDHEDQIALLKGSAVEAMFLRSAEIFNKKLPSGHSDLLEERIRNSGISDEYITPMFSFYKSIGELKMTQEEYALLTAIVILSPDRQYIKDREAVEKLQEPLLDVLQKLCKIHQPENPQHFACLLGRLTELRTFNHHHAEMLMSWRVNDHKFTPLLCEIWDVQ

[O-]/[N+](=N\O)c1ccccc1
active: [2] 30.6 µM
not listed: [17] | [18] | [19] | [20]
inactive: all other assays above

C[C@]12CC[C@@H]3c4ccc(O)cc4CC[C@H]3[C@@H]1CC[C@H]2O
not listed: [4] | [14] | [18] | [19] | [20]
inactive: all other assays above

IC(I)I
not listed: [8] | [15] | [16] | [17]
inactive: all other assays above

CC[C@]12CCCN3CCc4c(n(c5ccccc45)[C@@](O)(C(=O)OC)C1)[C@@H]32
not listed: [8] | [10] | [12] | [17] | [19] | [20]
inactive: all other assays above

COc1ccc2nc(N)sc2c1
active: [2] 48.6 µM and 27.3 µM
not listed: [8] | [10] | [12] | [17] | [19] | [20]
inactive: all other assays above

NCCS(=O)(=O)O
not listed: [4] | [8] | [10] | [12] | [19] | [20]
inactive: all other assays above

CN(C)/N=N/c1nc[nH]c1C(N)=O
not listed: [4] | [15] | [16] | [17]
inactive: all other assays above

Cc1ccc(S(=O)(=O)O)cc1C
not listed: [4] | [8] | [19] | [20]
inactive: all other assays above

C=CN1CCCC1=O
not listed: [8] | [14] | [15] | [16] | [17] | [19] | [20]
inactive: all other assays above

CC(=O)O[C@]1(C(C)=O)CC[C@H]2[C@@H]3C=C(Cl)C4=CC(=O)CC[C@]4(C)[C@H]3CC[C@@]21C
inactive: [1] | [2] | [17] | [7] | [11] | [12] | [13] | [14]
48.9 µM (active) and inactive: [9]

C1COCCN1
not listed: [3] | [4] | [14] | [17] | [19] | [20]
inactive: all other assays above

Source: PubChem BioAssay (Tox21)
